# Screening data deposited in PubChem by The Scripps Research Institute Molecular Screening Center.
# Rows were chosen to be rich in hits. Some 3.5% of all compounds tested hit in one or more screens of this group.
# TEAD-YAP inh: TEAD-YAP interaction inhibition; inhibition, % at 9.12 µM; AID 1259422; 640,000 compounds, 1.4% hits; HEK-TIYL cells, TEAD-Gal4/YAP UAS-luciferase luminescence; in the data active means inhibition above about 32%;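 further: 0% = median of test compound wells and 100% = reference inhibitor wells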
# MITF inh: human MITF inhibition, primary screen; O75030; AlphaScreen MITF homodimerization, bead proximity signal; inhibition, % at 2.6 µM; 650,000 compounds, 0.91% hits; in the data active means inhibition above about 50%;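 further: 0% = vehicle wells with protein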
# Target sequence (O75030 whole entry, looked up): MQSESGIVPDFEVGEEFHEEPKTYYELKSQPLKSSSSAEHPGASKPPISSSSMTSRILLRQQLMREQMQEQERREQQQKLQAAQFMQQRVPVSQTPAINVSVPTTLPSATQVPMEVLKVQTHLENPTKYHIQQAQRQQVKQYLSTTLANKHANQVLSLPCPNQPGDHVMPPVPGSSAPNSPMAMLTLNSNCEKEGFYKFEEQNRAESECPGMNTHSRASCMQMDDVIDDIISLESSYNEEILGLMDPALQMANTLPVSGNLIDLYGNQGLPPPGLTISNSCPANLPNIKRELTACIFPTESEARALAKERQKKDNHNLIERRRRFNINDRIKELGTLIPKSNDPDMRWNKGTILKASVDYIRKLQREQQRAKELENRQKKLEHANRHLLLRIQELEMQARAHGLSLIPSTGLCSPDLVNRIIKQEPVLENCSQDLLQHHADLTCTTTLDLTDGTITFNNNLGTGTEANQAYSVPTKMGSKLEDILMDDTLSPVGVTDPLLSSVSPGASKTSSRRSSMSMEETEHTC
# GPR151 ag: activators of human GPR151; Q8TDV0; PathHunter beta-arrestin GPR151 cells, luminescence; activation, % at 11.2 µM; 650,000 compounds, 1% hits; AID 1508602; in the data active means activation above about 4.9%;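 further: 0% = median of compound wells and 100% = cells with positive control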
# FBW7 activator: activators of human E3 ligase FBW7. Q969H0. AlphaScreen FBW7–phospho-cyclin E peptide binding, activator screen. normalized activity (activation), % at 26.1 µM. 650,000 compounds, 0.13% hits. AID 1259310; in the data active means normalized activity above about 1.9%;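 further: purified mutant Fbw7 with reduced substrate affinity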
# Numbers without * were called inactive.
SMILES,TEAD-YAP inh,MITF inh,GPR151 ag,FBW7 activator
O=C1CCCC(OC(=O)c2cccs2)=C1Sc1ccccc1[N+](=O)[O-],2.3,14.4,-0.6,0.1
Cc1nn(-c2ccccc2)c(Cl)c1CO,-1.6,0.6,0.5,0.1
O=Cc1ccc(OCc2cccc(C(=O)O)c2)c(Cl)c1,87.8*,2.9,-7.7,0.1
COc1ccc(NC(=O)c2nn(-c3ccccc3OC)c(=O)c3ccccc23)cc1OC,-1.6,17.7,0.7,0.3
COc1cccc2sc(Nc3nc(-c4ccncc4)cs3)nc12,44.6*,11.2,-0.2,1.7
CC1=NN(c2nc3ccccc3[nH]2)C(=O)C1CCC(C)C (configuration not stated),73.2*,31.1,-1.6,-0.6
CCN=c1scc(-c2ccc(O)c(C(N)=O)c2)n1/N=C/c1cccc([N+](=O)[O-])c1,-9.0,0.4,-0.3,0.1
COc1ccc(-c2nc(NCc3cccnc3)c3ncn(C(C)C)c3n2)cc1,4.0,11.2,4.3,0.7
Nn1cnnc1N/N=C/c1cc(Cl)cc(Br)c1O,2.9,4.1,-2.3,-0.4
COc1ccc(C2=N/C(=C\c3ccc(Cl)c(Cl)c3)C(=O)O2)cc1,0.9,-7.4,-1.6,0.1
Cc1ccc(-n2ncc3c(Oc4ccc(F)cc4)ncnc32)cc1,58.4*,-0.8,-0.2,-0.1
COc1ccc(-c2cccc3ccc(N4CCN(S(C)(=O)=O)CC4)nc23)c(OC)c1,1.4,12.9,-1.4,-0.1
COc1ccc(OS(=O)(=O)c2cc(OC)ccc2OC)cc1,49.8*,-1.6,-0.9,-0.1
O=C(Cc1ccc2c(c1)OCO2)Nc1cc(Nc2ccccc2-c2ncn[nH]2)c(Cl)cn1,63.7*,13.4,-0.1,1.0
CCCC(=O)NC(=S)Nc1cccc([N+](=O)[O-])c1,4.1,-15.6,-1.0,-0.3
CC1=CC(C)(C)N2C(=O)C(=O)c3cc(O)cc1c32,54.2*,33.8,-1.0,-0.1
Cc1ccc(S(=O)(=O)Nc2ccccc2C(=O)Nc2ccc(-c3nc4ccccc4o3)cc2)cc1,38.9*,19.4,0.5,1.6
Cc1cnc(Nc2ccncc2)nc1Nc1ccccc1,49.0*,5.8,1.1,0.1
O=C(/C=C/Nc1ccccc1Br)c1ccccn1,91.6*,8.0,-6.6,0.1
CCN1CCN(CCOc2ccccc2CO)CC1,6.9,39.3,-0.3,-0.9
CCOc1cc(CN2CCc3nnc(CCNC(=O)c4ccoc4)n3CC2)ccc1OC,-1.6,11.3,-0.6,-0.2
COc1cccc(CN2CCN(S(=O)(=O)c3ccc(Cl)cc3)CC2)c1OC,-1.6,45.4,0.0,-0.1
C[C@@H]1C[C@@H](C(=O)N2Cc3ccccc3OC(c3ccccc3)C2)NC(=S)N1 (some centres not stated),-5.5,-9.6,0.4,-0.1
COc1ccccc1-n1nc(C(=O)Nc2cc(OC)c(OC)c(OC)c2)c2ccccc2c1=O,32.1*,0.2,-0.4,0.1
CCC(Sc1nc2cc(OC)c(OC)cc2c2nc(C)nn12)C(=O)NCc1ccco1 (configuration not stated),-3.8,1.6,-0.1,-0.1
SMILES,TEAD-YAP inh,MITF inh,GPR151 ag,FBW7 activator
CCCCN(CCCC)CC(O)Cn1c2ccccc2c2ccccc21 (configuration not stated),6.5,-10.7,0.7,-0.2
c1nc2nc(Nc3ccc(N4CCOCC4)cc3)nc(Nc3ccc4c(c3)OCO4)c2[nH]1,45.2*,20.8,-0.3,0.7
CS(=O)(=O)N1CCN(C(=O)c2cccnc2)CC1,4.8,8.2,0.7,0.1
CCOC(=O)c1c(Cl)nc(Cl)c(Cl)c1Nc1cccc(F)c1,44.1*,-10.0,0.7,-0.1
O=Cc1ccc(-c2cc3[nH]c(=O)[nH]c3cc2[N+](=O)[O-])o1,0.7,-13.8,-0.9,0.1
CN1/C(=C/C(=O)C2CCC2)Sc2ccccc21,-34.8,9.3,-3.7,0.0
c1ccc(-c2ccccc2OCCCCN2CCNCC2)cc1,-2.8,49.4,-1.7,-0.6
COc1ccc(Cc2nnc(Nc3cccc(OC)c3)[nH]c2=O)cc1,57.4*,13.6,-0.9,0.3
c1ccc(-n2cnc3c(NC4CC4)nc(N4CCN(c5ccccn5)CC4)nc32)cc1,37.5*,16.0,-0.6,0.0
CC(=O)Nc1ccc(Nc2nc(NCCCN3CCCC3=O)nc3c2ncn3-c2ccsc2)cc1,39.9*,13.9,-0.7,-0.3
Nc1nnc(SCC(=O)N2N=C(c3ccc4ccccc4c3)CC2c2ccccc2)s1 (configuration not stated),51.2*,-0.1,-1.5,0.0
